Data taken from the supplement of paper PMC10646978.
± gives the standard deviation.

Columns and labels:
Details in all cases: modulator concentration 10 µM
[1] = test system: RAW-Dual (murine macrophage reporter line); assay: NF-kB reporter (SEAP) activity fold change vs agonist alone; higher = enhanced NF-kB activity
Outline: (§1)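 RAW-Dual murine macrophage reporter cells were plated at 50 000 per well in 384-well plates, pin-transferred compound to 10 μM final, and pre-incubated for 1 hour at 37 °C before a PRR agonist was added and the cells incubated overnight. NF-κB activity was read from supernatant SEAP with QUANTI-Blue at 620 nm absorbance, and IRF activity from Lucia luciferase with QUANTI-Luc by luminescence. Each signal was expressed as fold change by dividing by the mean agonist-only control on the same plate. Two replicate plates were averaged, with errors obtained by propagation.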

[2] = test system: RAW-Dual (murine macrophage reporter line); assay: IRF reporter (Lucia luciferase) activity fold change vs agonist alone; higher = enhanced IRF activity
Outline: as §1

[3] = test system: RAW-Dual (murine macrophage reporter line); assay: viability score (confluency relative to resting cells, overnight) (fraction); higher = more viable, active = viable (0.7 or more)
Outline: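 Two confluency masks, generated with IncuCyte software over all imaged wells, were applied to IncuCyte images of RAW-Dual macrophages. The cells, in 384-well plates, had been exposed overnight to 10 μM final compound. The viability score is confluency as a fraction of resting cells, and a compound met the cutoff only with both masks above 70% of resting cells.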

[4] = agonist: CpG ODN 1826 0.5 ug/mL

Row | Compound | NF-kB reporter [1, 4] | NF-kB reporter ([1]; agonist: LPS 0.1 ug/mL) | NF-kB reporter ([1]; agonist: MPLA […]) | IRF reporter ([2]; agonist: 3'3'-cGAMP 10 ug/mL) | IRF reporter ([2]; agonist: LPS 0.1 ug/mL) | IRF reporter ([2]; agonist: MPLA […]) | viability score [3]
1 | COC(=O)CSc1nc(O)c2c(C)c(C)sc2n1 | 0.808 ± 0.077 | 0.829 ± 0.04 | 1.03 ± 0.1 | 0.984 ± 0.046 | 1.49 ± 0.093 | 1.55 ± 0.19 | 1.01 (active)
2 | CCCCOc1ccc(S(=O)(=O)NCCCn2ccnc2)cc1 | 0.946 ± 0.078 | 1.18 ± 0.089 | 1.21 ± 0.071 | 1.07 ± 0.038 | 1.84 ± 0.13 | 1.58 ± 0.2 | 0.987 (active)
3 | Clc1ccc(Nc2nc3nonc3nc2NC2C3CC4CC(C3)CC2C4)cc1 (stereo unspecified) | 1.15 ± 0.12 | 1.15 ± 0.07 | 1.2 ± 0.096 | 0.702 ± 0.27 | 1.32 ± 0.17 | 1.15 ± 0.16 | 0.931 (active)
4 | Cl.Fc1ccc([C@@H]2CCNC[C@H]2COc2ccc3c(c2)OCO3)cc1 | 0.575 ± 0.05 | 1 ± 0.051 | 1.23 ± 0.069 | 1.11 ± 0.072 | 1.05 ± 0.055 | 1.04 ± 0.2 | 0.253 (inactive)
5 | Nc1ccc(S(N)(=O)=O)cc1 | 1.1 ± 0.094 | 0.993 ± 0.069 | 1 ± 0.088 | 1.22 ± 0.27 | 0.933 ± 0.038 | 0.904 ± 0.072 | 0.994 (active)
6 | CCN(CC)c1ccc(C=Nn2nnnc2N)c(O)c1 | 1.01 ± 0.078 | 0.869 ± 0.1 | 1.13 ± 0.11 | 0.942 ± 0.039 | 1.06 ± 0.13 | 1.44 ± 0.29 | 0.955 (active)
7 | CCOc1ccccc1OCCCCOc1ccc(Cl)c(C)c1 | 0.947 ± 0.11 | 1.12 ± 0.081 | 1.07 ± 0.084 | 0.937 ± 0.1 | 1.03 ± 0.16 | 1.15 ± 0.35 | 1 (active)
8 | CC[C@H](C)C(=O)O[C@H]1C[C@@H](C)C=C2C=C[C@H](C)[C@H](CC[C@@H]3C[C@@H](O)CC(=O)O3)[C@H]21 | 2.37 ± 0.12 | 1.5 ± 0.12 | 1.77 ± 0.078 | 0.639 ± 0.058 | 0.795 ± 0.055 | 0.776 ± 0.17 | 0.238 (inactive)
9 | COc1ccc(NC(=O)CCn2nc(C)nc2C)cc1 | 1.04 ± 0.099 | 1.07 ± 0.085 | 0.963 ± 0.12 | 0.961 ± 0.049 | 1.09 ± 0.068 | 1.01 ± 0.12 | 1 (active)
10 | Fc1ccc(Nc2nc(NN=Cc3ccccc3F)nc(N3CCCCC3)n2)cc1 | 1.41 ± 0.13 | 0.987 ± 0.12 | 1.02 ± 0.096 | 1.16 ± 0.081 | 1.26 ± 0.18 | 1.74 ± 0.28 | 1.01 (active)
11 | CCC(C(=O)N1CCC2(CC1)CC2(F)F)c1ccccc1 (stereo unspecified) | 1.08 ± 0.069 | 1.08 ± 0.098 | 1.62 ± 0.45 | 1.06 ± 0.048 | 1.19 ± 0.24 | 1.36 ± 0.33 | 0.911 (active)
12 | Cc1ccnc2c1NC(=O)c1cccnc1N2C1CC1 | 1.19 ± 0.26 | 1.2 ± 0.3 | 0.967 ± 0.067 | 0.88 ± 0.035 | 1.34 ± 0.36 | 1.29 ± 0.097 | 0.994 (active)
13 | COc1c(C)c2c(c(O)c1CC=C(C)CCC(=O)O)C(=O)OC2 | 0.695 ± 0.23 | 0.118 ± 0.008 | 0.367 ± 0.023 | 0.287 ± 0.0097 | 1.16 ± 0.15 | 1.55 ± 0.16 | 0.547 (inactive)
